# Source: PubChem BioAssay (NCATS)
# Results filed as inconclusive are left out. Where a call stands in place of a potency, no number is given. Calls of active or inactive are those of the source. The call rests on the fitted dose curve; in most records, active means well fitted curve in the direction sought with a large enough effect; inconclusive means small, poorly fitted or top-dose-only effect, or another doubt; inactive means no such curve, though single readings can be large; an effect the other way counts as inactive or inconclusive.
# Assays:
# [1] = target: Cytochrome P450 3A7 (Homo sapiens) (UniProt P24462); assay: Cytochrome P450 family 3 subfamily A member 7 (CYP3A7) small molecule antagonists: luciferase biochemical qHTS assay (AID 1963596)
# How it was run: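 Recombinant CYP3A7 P450-Glo luminescent assay: enzyme-proluciferin substrate mix preincubated with compound 10 min at room temperature, reaction started with NADPH regeneration system for 1 h. Luciferin detected by luminescence; ketoconazole as positive control.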
# [2] = Viability qHTS for spleen associated tyrosine kinase inhibitor (SYKi) naive MV4-11 cells (AID 1963823)
# How it was run: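 Cells: MV4-11, SYK inhibitor naive, 500 per well. Treatment: library compounds, 72 hr, 37 C, 5% CO2. Read-out: CellTiter-Glo luminescence after 10 min RT.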
# Further: nearly all actives have a fitted effect of over 40% in size.
# Potency means the concentration at half of the fitted maximal effect.
# Chain of Cytochrome P450 3A7 (Homo sapiens) (P24462 whole entry, looked up): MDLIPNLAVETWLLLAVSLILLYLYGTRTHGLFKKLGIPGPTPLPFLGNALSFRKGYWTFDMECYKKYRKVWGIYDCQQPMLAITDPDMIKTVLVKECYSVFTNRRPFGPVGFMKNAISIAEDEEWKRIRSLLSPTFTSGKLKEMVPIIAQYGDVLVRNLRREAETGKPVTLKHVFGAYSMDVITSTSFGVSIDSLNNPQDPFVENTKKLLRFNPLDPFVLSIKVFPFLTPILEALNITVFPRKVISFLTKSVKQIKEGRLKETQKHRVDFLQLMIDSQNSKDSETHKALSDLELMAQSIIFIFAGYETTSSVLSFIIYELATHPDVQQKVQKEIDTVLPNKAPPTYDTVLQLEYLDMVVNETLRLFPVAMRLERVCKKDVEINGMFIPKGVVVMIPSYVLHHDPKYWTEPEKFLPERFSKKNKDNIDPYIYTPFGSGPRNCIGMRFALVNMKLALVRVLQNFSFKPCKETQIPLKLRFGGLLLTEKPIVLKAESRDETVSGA
Compound,Potency [1],Potency [2]
CCC[C@H](N[C@@H](C)C(=O)N1[C@H](C(=O)O)C[C@@H]2CCCC[C@@H]21)C(=O)OCC,inactive,
FC(F)OC(Cl)C(F)(F)F (configuration not stated),inactive,
CCN(CCCO)CCCOc1ccc2c(Nc3cc(CC(=O)Nc4cccc(F)c4)[nH]n3)ncnc2c1,14.1 µM (active),
CCc1ccc(OCCn2c(C3CC(=O)N(Cc4ccc(F)cc4)C3)nc3ccccc32)cc1 (configuration not stated),inactive,
CC(C)(F)C[C@@H](N[C@@H](c1ccc(-c2ccc(S(C)(=O)=O)cc2)cc1)C(F)(F)F)C(=O)NC1(C#N)CC1,inactive,
COc1cc(C(=O)NC(c2ccccc2Cl)c2cc(Cl)c3cccnc3c2O)cc(OC)c1OC (configuration not stated),inactive,
O=C(OCCO)c1ccccc1O,inactive,
O=C(c1ccc(OC(F)F)c(C#Cc2ccccn2)c1)N1Cc2cccnc2C1,inactive,
CC1(C#N)CCN(c2c(C(=O)N3CCC(C(=O)C4CC4)CC3)cnc3ccc(F)cc23)CC1,inactive,
CC[C@H]1OC(=O)C[C@@H](O)[C@H](C)[C@@H](O[C@@H]2O[C@H](C)[C@@H](O[C@H]3C[C@@](C)(O)[C@@H](O)[C@H](C)O3)[C@H](N(C)C)[C@H]2O)[C@@H](CC=O)C[C@@H](C)C(=O)/C=C/C(C)=C/[C@@H]1CO[C@@H]1O[C@H](C)[C@@H](O)[C@@H](OC)[C@H]1OC,inactive,
CCC(CC)Nc1nc(C)c(-c2ccc(OC(F)(F)F)cc2OC)nc1OC,inactive,
CC(C)c1cccc2c(-c3ccccc3)cc(-c3ccc(-c4ccc(C(=O)O)cc4)[nH]3)nc12,inactive,
CCc1ccc(C2=CC(c3c(F)cccc3Cl)n3c(nc4ccccc43)N2)cc1 (configuration not stated),inactive,
CN1c2c(nc(N)[nH]c2=O)NCC1CNc1ccc(C(=O)NC(CCC(=O)O)C(=O)O)cc1 (configuration not stated),inactive,
CC1CCCCC1N(Cc1ccccc1)[S+](=O)([O-])c1ccc([S+](=O)([O-])N(C)C)cc1 (configuration not stated),inactive,
C[C@@H](O)[C@H](NC(=O)c1ccc(C#Cc2ccc(CN3CCOCC3)cc2)cc1)C(=O)NO,inactive,23.1 µM (active)
CC1(C)CCC(C)(C)c2cc(C#Cc3ccc(C(=O)O)cc3)ccc21,inactive,inactive
Cc1nnc(-c2ccc(-c3ccc(C(=O)Nc4ccc(O)c(N5CCN(C)CC5)c4)cc3)c(C)c2)o1,inactive,inactive
Cc1ccnn1-c1ccc(C(=O)N2CCN(S(=O)(=O)c3ccc(Cl)c(C(F)(F)F)c3)CC2)cc1,inactive,inactive
Cc1cc(CC(=O)O)n(C)c1C(=O)c1ccc(Cl)cc1,inactive,inactive

Compound,Potency [1],Potency [2]
CCC(COC)n1nnc2c(Nc3ccc(OC)cc3C)nc(C)cc21 (configuration not stated),inactive,
Cc1cccc(C#Cc2cc(F)cc(C#N)c2)n1,inactive,inactive
C[C@@H]1C[C@H](C)CN(CCC(=O)Nc2ccc(Br)cc2)C1,inactive,inactive
Cc1cc(C)cc(NC(=O)CSc2c(C(C)C)cnc3c2c(=O)n(C)c(=O)n3C)c1,inactive,
CC1(C)CC(NC(=O)C(=O)Nc2ccc(Cl)cc2)CC(C)(C)N1,inactive,inactive
CN1CCC(Nc2nc(Nc3ccc(Oc4ccccc4)cc3)c3c(=O)[nH]cc(Br)c3n2)CC1,6.74 µM (active),inactive
CCC(C)C(N)C(=O)NCCN1CCOCC1 (configuration not stated),inactive,inactive
CN1CCN(C(=O)CN[C@@H]2C[C@H]2c2ccc(OCc3ccccc3)cc2)CC1,inactive,25.9 µM (active)
COc1cc(NC(=O)c2ccccn2)ccc1Cl,inactive,
OCCOCCOCCO,inactive,
c1ccc(-c2csc(N3CCOCC3)n2)cc1,inactive,inactive
COc1cccc(OC)c1-c1nc(C(=O)N[C@@H](CC(C)C)C(=O)O)cn1-c1ccnc2cc(Cl)ccc12,inactive,inactive
COc1ccc(-n2c(SCC#N)nc3sc4c(c3c2=O)CCCC4)cc1,inactive,inactive
NC(=O)c1ncn(C2OC(CO)C(O)C2O)n1 (configuration not stated),inactive,
C[C@@H](Nc1cc(NS(=O)(=O)N2CCC2)nc(SCc2cccc(F)c2F)n1)[C@@H](O)CO,inactive,inactive
CCCCS(=O)(=O)NC(Cc1ccc(OCCCCC2CCNCC2)cc1)C(=O)O (configuration not stated),inactive,inactive
O=C1N=C(N2CCOCC2)CN1c1ccc(Cl)cc1,inactive,inactive
Cc1c(O)cc2c(c1C)O[C@](C)(CCC[C@H](C)CCC[C@H](C)CCCC(C)C)CC2,inactive,
O=c1c(-c2ccccc2)c1-c1ccccc1,inactive,23.7 µM (active)
